# Source: PubChem BioAssay AID504683 (Southern Research Specialized Biocontainment Screening …, 2011)
# Potency and affinity values are given separately. Active and inactive are the calls of the source. No rule for the calls is given here.
# Test: cytotoxicity control, cell-based, set 2 (AID 504683)
# Settings: THP-1 human monocytes; series mostly up to 100 µM; viability: at the top concentration
row,SMILES,viability
1,CCSc1nc(C)c(C)c(=O)[nH]1,100% (inactive)
2,COc1cc(NC(=O)C/C(C)=N/NC(=O)c2ccccn2)c(OC)cc1Cl,99.3% (inactive)
3,COC(=O)C(C)Oc1ccc(Cc2ncc(C(F)(F)F)cc2Cl)cc1 (stereo not drawn),102% (inactive)
4,O=C(CSc1ncccn1)NC1CCCCC1,110% (inactive)
5,CC1CCN(C(=O)C2CCN(c3nnc(-n4cccc4)s3)CC2)CC1,90.2% (inactive)
6,Cc1cc(=O)[nH]c(=S)[nH]1,114% (inactive)
7,O=C(CSc1nc2ccccc2c(=O)[nH]1)NCc1ccc(Cl)cc1,89.6% (inactive)
8,CCOC1OC(=O)C(Cl)=C1Nc1ccccc1C (stereo not drawn),91.5% (inactive)
9,Cc1ccc(NC(=O)C2C3/C=C\CCCCC32)cc1C (stereo not drawn),93% (inactive)
10,CCSc1nc2ccccc2c(=O)[nH]1,90.2% (inactive)
11,O=C(CSc1nccc(=O)[nH]1)Nc1ccc(Oc2ccccc2)cc1,94.9% (inactive)
12,O=C(/C=C\c1cccs1)N1CCN(Cc2ccc3c(c2)OCO3)CC1,87.9% (inactive)
13,Cc1c[nH]c(=S)[nH]c1=O,113% (inactive)
14,COC(=O)C1CC(=O)N(c2ccc(OCc3ccccc3Cl)cc2)C1 (stereo not drawn),95.3% (inactive)
15,COC(=O)CCc1nc2c(C#N)c(-c3ccc(Cl)cc3)ccn2n1,97.2% (inactive)
16,Cc1nc(SCC(=O)NC2CCCCC2)[nH]c(=O)c1C,113% (inactive)
17,Cc1nc(SCc2ccccc2Cl)[nH]c(=O)c1C,97.9% (inactive)

row,SMILES,viability
1,Cc1ccc(NC(=O)COC(=O)CCc2c[nH]c3ccccc23)cc1[N+](=O)[O-],104% (inactive)
2,Cc1nc(SCC(=O)N(C)c2ccccc2)[nH]c(=O)c1C,90% (inactive)
3,CCOC(=O)COc1ccc(/C=C2\NC(=S)N(CC)C2=O)cc1,83.1% (inactive)
4,O=C(CSc1ccccn1)NC1CCCCC1,106% (inactive)
5,Cc1[nH]c(=S)[nH]c(=O)c1C,101% (inactive)
6,Cc1nc(SCC(N)=O)[nH]c(=O)c1C,102% (inactive)
7,O=C(CSc1nc(O)cc(=O)[nH]1)Nc1ccccc1,103% (inactive)
8,CCOC(=O)CSc1nc(C)c(C)c(=O)[nH]1,101% (inactive)
9,CCc1ccc(/C=C2/C(=O)N(C)C(=S)N2CC(=O)OC)s1,82.8% (inactive)
10,O=C(CSc1nc2ccccc2c(=O)[nH]1)NC1CCCCC1,106% (inactive)
11,O=c1[nH]c(=S)[nH]c2ccccc12,105% (inactive)
12,O=C(CSc1nccc(=O)[nH]1)Nc1ccc(N2CCOCC2)cc1,103% (inactive)
13,Cc1cc(=O)[nH]c(SCC(=O)Nc2ccccc2)n1,90.5% (inactive)
14,CC(=NCc1ccc2c(c1)OCO2)C1=C(O)c2ccccc2C1=O,96.5% (inactive)
15,COC(=O)c1ccc(CNc2c(N3CCCC3)c(=O)c2=O)cc1,100% (inactive)
16,COC(=O)C(C)Oc1ccc(-c2nccc(-c3ccccn3)n2)cc1 (stereo not drawn),83.3% (inactive)
